This passage reports growth results from PubChem BioAssay (NCI).

Among the test systems are SR leukemia; RPMI-8226 leukemia; OVCAR-8 ovarian; OVCAR-5 ovarian; OVCAR-4 ovarian; SK-OV-3 ovarian; IGROV1 ovarian; OVCAR-3 ovarian; HS 578T breast; NCI/ADR-RES ovarian; T-47D breast; MDA-MB-435 melanoma; SW-620 colon; MCF7 breast; HCT-116 colon; HCC-2998 colon; KM12 colon; BT-549 breast.
Holding throughout (test): NCI-60 one-dose screen, 48 h (100 = growth as untreated, 0 = no growth, -100 = all killed)
Conditions in all cases: 10 µM unless noted

SMILES strings stand for the structures. Compounds without any hit were thinned out: in the full panel of roughly 83,000, 20% have a hit.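 Step 1: grow cells in 96-well plates. Step 2: add test compound at a single concentration. Step 3: incubate 48 h. Step 4: record percent growth.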 Values without a mark were called inactive. Active and inactive are the calls of the source. How the source made its calls: active means growth percent below 10; inactive means the rest.

`CCCCCCCCCCCC(=O)OC(C)C(=O)Nc1ccccc1` (stereo not drawn): the growth in the assay with SR leukemia is 86.1%; in the assay with RPMI-8226 leukemia, 99.8%; in the assay with OVCAR-8 ovarian it was 95.4%; in the assay on OVCAR-5 ovarian it was 95.2%; in the assay with OVCAR-4 ovarian, 105%; in the assay with SK-OV-3 ovarian, 97.6%. Moreover, the growth in the assay with IGROV1 ovarian was 103%; in the assay with OVCAR-3 ovarian, 102%; in the assay with HS 578T breast, 94.3%; in the assay on NCI/ADR-RES ovarian, 100%; in the assay with T-47D breast it was 87.9%; in the assay on MDA-MB-435 melanoma, 106%. Besides, the growth in the assay with SW-620 colon was 95.1%; with MCF7 breast, 91.7%; in the assay on HCT-116 colon it was 96.5%; in the assay with HCC-2998 colon, 103%; in the assay on KM12 colon, 102%.

As to `CC([C@H]1CCC2C3CCC4C[C@@H](N)CC[C@]4(C)C3CC[C@@]21C)N(C)C` (stereo partly drawn), the growth with SR leukemia was 18.5%; with RPMI-8226 leukemia it was 58.7%; in the assay on OVCAR-8 ovarian, 85.7%; in the assay on OVCAR-5 ovarian it was 98.5%; in the assay on OVCAR-4 ovarian it was 38.4%; with SK-OV-3 ovarian it was 91.1%. Further, the growth in the assay with IGROV1 ovarian was 53.1%; with OVCAR-3 ovarian, 71.5%; with HS 578T breast it was 79.1%; with NCI/ADR-RES ovarian, 81.5%; with T-47D breast, 55.9%; with BT-549 breast, 80.1%. The growth with MDA-MB-435 melanoma is 0% (active); with SW-620 colon it was 40.2%; with HCT-116 colon it was 27.9%; in the assay with HCC-2998 colon, 80.1%; in the assay with KM12 colon it was 51.3%.

As to `CCCCCCCCCCCCCCCCNC(=O)Nc1ccc(C)c(NC(=O)NCCCCCCCCCCCCCCCC)c1`, the growth with SR leukemia is 104%; in the assay on RPMI-8226 leukemia it was 99.2%; in the assay on OVCAR-8 ovarian it was 105%; in the assay on OVCAR-5 ovarian it was 109%; with OVCAR-4 ovarian it was 108%; with SK-OV-3 ovarian, 105%. Moreover, the growth is 107% with IGROV1 ovarian; 109% in the assay on OVCAR-3 ovarian; 95.1% in the assay on HS 578T breast; 112% in the assay on NCI/ADR-RES ovarian; 104% in the assay with T-47D breast; 104% with BT-549 breast. Moreover, the growth in the assay on MDA-MB-435 melanoma is 105%; with MCF7 breast, 101%; in the assay on HCT-116 colon, 117%; in the assay on HCC-2998 colon, 110%; in the assay on KM12 colon it was 113%.

Take `O=C1NCCN1/N=C/c1c(Cl)nc2n1CCS2`: the growth in the assay with SR leukemia is 59.4%; in the assay with RPMI-8226 leukemia, 63.7%; in the assay with OVCAR-8 ovarian, 115%; in the assay on OVCAR-5 ovarian, 102%; in the assay with OVCAR-4 ovarian it was 113%; in the assay with SK-OV-3 ovarian, 111%. Besides, the growth in the assay on IGROV1 ovarian was 84%; in the assay with OVCAR-3 ovarian, 106%; with HS 578T breast, 139%; in the assay with NCI/ADR-RES ovarian, 114%; with T-47D breast, 119%; with BT-549 breast it was 97.7%. Besides, the growth with MDA-MB-435 melanoma is 112%; with MCF7 breast it was 106%; in the assay with HCT-116 colon it was 93.5%; in the assay on HCC-2998 colon, 111%; with KM12 colon, 101%.

As for `O=c1c2c(c3ccccc3n1-c1ccccc1)NC(=S)NC2c1ccccc1` (stereo not drawn), the growth in the assay on SR leukemia is 108%; with RPMI-8226 leukemia it was 50.1%; in the assay with OVCAR-8 ovarian it was 106%; in the assay on OVCAR-5 ovarian, 102%; in the assay on OVCAR-4 ovarian, 79.5%; with SK-OV-3 ovarian, 95.1%. Also, the growth in the assay on IGROV1 ovarian is 102%; in the assay on OVCAR-3 ovarian, 105%; with HS 578T breast it was 105%; with NCI/ADR-RES ovarian, 109%; in the assay with T-47D breast it was 59.9%; with MDA-MB-435 melanoma, 111%. Besides, the growth in the assay on SW-620 colon was 107%; in the assay on MCF7 breast, 42.3%; in the assay with HCT-116 colon, 96.1%; in the assay on HCC-2998 colon, 98.8%; in the assay with KM12 colon, 104%.

On to `CCCCCSc1ccc2nc(NC(=O)OCCC)sc2c1`, for which the growth in the assay on SR leukemia is 34.2%; in the assay on RPMI-8226 leukemia, 29.6%; with OVCAR-8 ovarian it was 65.8%; with OVCAR-5 ovarian, 86.3%; in the assay with OVCAR-4 ovarian, 35.1%; in the assay on SK-OV-3 ovarian it was 41.9%. Besides, the growth is 55.4% in the assay on IGROV1 ovarian; 13.3% with OVCAR-3 ovarian; 23.9% in the assay with HS 578T breast; 22.7% in the assay on NCI/ADR-RES ovarian; 38.1% in the assay on T-47D breast; 34.2% with BT-549 breast. For the same molecule, the growth is -40.5% (active) in the assay on MDA-MB-435 melanoma; 14.3% with MCF7 breast; 25.3% in the assay with HCT-116 colon; 74% with HCC-2998 colon; 24.9% in the assay on KM12 colon.

In the case of `CC(=O)Nc1nc(C)c(C(=O)N/N=C/N2CCCCC2)s1`, the growth in the assay with SR leukemia is 104%; in the assay with RPMI-8226 leukemia it was 124%; with OVCAR-8 ovarian, 103%; in the assay with OVCAR-5 ovarian, 103%; in the assay with OVCAR-4 ovarian it was 121%; with SK-OV-3 ovarian it was 103%. For the same molecule, the growth in the assay on IGROV1 ovarian is 9.23% (active); in the assay with OVCAR-3 ovarian it was 128%; in the assay with HS 578T breast it was 107%; in the assay on NCI/ADR-RES ovarian, 104%; in the assay on T-47D breast, 98.4%; in the assay with MDA-MB-435 melanoma, 125%. Also, the growth is 106% in the assay with SW-620 colon; 94.8% in the assay with MCF7 breast; 55.8% in the assay on HCT-116 colon; 20.3% with HCC-2998 colon; 128% with KM12 colon.

In the case of `CCOC(=O)c1c(C)oc2ncnc(Nc3ccc(NC(=O)Nc4cccc(Cl)c4)cc3)c12`, the growth is 53.6% with SR leukemia; 46.1% in the assay with RPMI-8226 leukemia; 50.2% in the assay on OVCAR-8 ovarian; 122% in the assay with OVCAR-5 ovarian; 73.7% in the assay with OVCAR-4 ovarian; 93.3% in the assay with SK-OV-3 ovarian. Moreover, the growth in the assay on IGROV1 ovarian is 78.4%; in the assay with OVCAR-3 ovarian, 80.9%; in the assay on HS 578T breast it was 80.6%; with NCI/ADR-RES ovarian, 43.8%; in the assay with T-47D breast, 1.99% (active); in the assay on MDA-MB-435 melanoma, 65.8%. Moreover, the growth with SW-620 colon is 88.7%; with MCF7 breast, 43.3%; in the assay with HCT-116 colon, 50.8%; with HCC-2998 colon, 105%; with KM12 colon, 61%.

As for `C/C=C/C/C=C/[C@H](C)C[C@H](O)[C@@H]1C[C@@H]2O[C@H]2/C=C/[C@@H]2OC(C)(C)O[C@H]2/C=C/C[C@H](C)CC(=O)O1`, the growth was 18.8% in the assay with SR leukemia; -5.18% (active) in the assay with RPMI-8226 leukemia; 15.8% in the assay on OVCAR-8 ovarian; 68.5% in the assay with OVCAR-5 ovarian; 23.3% in the assay on OVCAR-4 ovarian; 88.5% in the assay with SK-OV-3 ovarian. In addition, the growth in the assay with IGROV1 ovarian was 25.2%; with OVCAR-3 ovarian, 21.5%; with HS 578T breast it was -18.8% (active); in the assay with NCI/ADR-RES ovarian, 7.52% (active); in the assay with T-47D breast, -4.89% (active); in the assay with MDA-MB-435 melanoma it was 77.1%. Further, the growth with SW-620 colon is 56.8%; in the assay with MCF7 breast, 45.1%; with HCT-116 colon, 18.6%; in the assay on HCC-2998 colon it was 71.9%; in the assay on KM12 colon, 31.7%.
